# According to PubChem BioAssay (NCATS):
# Records with an inconclusive call do not appear. A call without a number means that no potency is given here. Calls of active or inactive are those of the source. The call rests on the fitted dose curve; in most records, active means well fitted curve in the direction sought with a large enough effect; inconclusive means small, poorly fitted or top-dose-only effect, or another doubt; inactive means no such curve, though single readings can be large; an effect the other way counts as inactive or inconclusive.
# What was measured:
# [1] = Cellular Toxicity (caspase-3) H-4-II-E (AID 663);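 further: cells exposed to compound for 16 hr before readout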
# Summary of the method: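 Apoptosis induction is scored as increased luminescence from caspase 3/7 substrate cleavage in rat hepatoma H-4-II-E cells exposed to compound for 16 hr. Activity is scaled between DMSO and 100 uM tamoxifen.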
# [2] = Cellular Toxicity (caspase-3) Hek293 (AID 664);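 further: cells exposed to compound for 16 h at 37 °C before readout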
# Summary of the method: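 Activation of caspase-3/7 is measured as increased luminescence from cleaved peptide-aminoluciferin substrate in HEK293 cells treated 16 hours at 37 °C. AC50 values come from Hill-equation fits of concentration-response data.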
# [3] = Cellular Toxicity (caspase-3) N2a (AID 665);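 further: compound exposure lasted 16 h at 37 °C before readout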
# Summary of the method: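 Plated mouse neuroblastoma N2a cells received titrated compounds for 16 h in complete medium. Caspase activity was then detected with a peptide-aminoluciferin luminescent reagent.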
# [4] = Cellular Toxicity (caspase-3) NIH 3T3 (AID 666);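 further: caspase signal read after 16 h compound exposure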
# Summary of the method: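 Concentration-response qHTS in NIH 3T3 mouse fibroblasts scores caspase-3/7 activation as rising luminescence after 16 hr compound exposure. Signals are scaled between DMSO-only and 100 uM tamoxifen.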
# [5] = Cellular Toxicity (caspase-3) Renal Proximal Tubule (AID 667);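 further: cells exposed to compound for 16 hours at 37 °C before detection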
# Summary of the method: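 In qHTS format, rat primary proximal tubule cells seeded at 1000 per well are exposed to compounds for 16 hours at 37 °C. An increase in Caspase-Glo 3/7 luminescence indicates caspase activation.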
# [6] = target: Cytochrome P450 2C9 (Homo sapiens) (UniProt P11712); assay: qHTS Assay for Inhibitors and Substrates of Cytochrome P450 2C9 (AID 883); further: nearly all actives have a fitted effect of over 60% in size; further: potency means the concentration at half of the fitted maximal effect
# Chain of Cytochrome P450 2C9 (Homo sapiens) (P11712 whole entry, looked up): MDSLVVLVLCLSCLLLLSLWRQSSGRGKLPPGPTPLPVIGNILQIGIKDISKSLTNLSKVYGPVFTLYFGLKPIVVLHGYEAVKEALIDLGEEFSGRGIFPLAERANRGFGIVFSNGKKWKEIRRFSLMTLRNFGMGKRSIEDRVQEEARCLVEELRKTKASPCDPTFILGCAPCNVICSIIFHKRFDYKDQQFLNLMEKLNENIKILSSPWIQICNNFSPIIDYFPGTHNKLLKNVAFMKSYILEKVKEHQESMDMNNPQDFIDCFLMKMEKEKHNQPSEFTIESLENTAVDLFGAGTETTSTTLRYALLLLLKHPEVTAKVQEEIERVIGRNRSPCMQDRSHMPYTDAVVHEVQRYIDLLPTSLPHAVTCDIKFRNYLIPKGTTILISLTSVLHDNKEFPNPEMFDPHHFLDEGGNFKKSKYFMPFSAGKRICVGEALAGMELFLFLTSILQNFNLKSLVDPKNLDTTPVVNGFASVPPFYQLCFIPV
# Summary of the method: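 Turnover of Luciferin-H (100uM, KM) by 10nM human CYP2C9 was measured over 60 min at 37C with NADPH regeneration; inhibitors and some substrates reduce luminescence. Data normalized to sulphaphenazole 57uM.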
# [7] = target: Cytochrome P450 3A4 (Homo sapiens) (UniProt P08684); assay: qHTS Assay for Inhibitors and Substrates of Cytochrome P450 3A4 (AID 884); further: nearly all actives have a fitted effect of over 50% in size; further: potency means the concentration at half of the fitted maximal effect
# Chain of Cytochrome P450 3A4 (Homo sapiens) (P08684 whole entry, looked up): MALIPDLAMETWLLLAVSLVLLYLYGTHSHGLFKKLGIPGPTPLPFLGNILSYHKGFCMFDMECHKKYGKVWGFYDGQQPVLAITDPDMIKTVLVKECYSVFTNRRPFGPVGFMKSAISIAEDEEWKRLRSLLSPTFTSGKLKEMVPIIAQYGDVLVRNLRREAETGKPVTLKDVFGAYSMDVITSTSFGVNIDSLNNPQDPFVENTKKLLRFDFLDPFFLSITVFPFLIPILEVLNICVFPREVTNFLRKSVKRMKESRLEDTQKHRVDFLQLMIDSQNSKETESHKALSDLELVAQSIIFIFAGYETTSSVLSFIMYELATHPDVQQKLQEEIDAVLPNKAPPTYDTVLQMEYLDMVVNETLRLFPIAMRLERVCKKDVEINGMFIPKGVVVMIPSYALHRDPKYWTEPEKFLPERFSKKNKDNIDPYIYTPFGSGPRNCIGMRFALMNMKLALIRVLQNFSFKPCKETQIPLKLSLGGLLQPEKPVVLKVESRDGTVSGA
# Summary of the method: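 20 nM human CYP3A4 with 25 uM Luciferin-PPXE (at KM) in 200 mM KPO4, preincubated 10 min with compound; NADPH regeneration started a 60 min RT reaction. Luciferin detected by luminescence, normalized to 57 uM ketoconazole as full inhibition.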
# [8] = target: Cytochrome P450 2D6 (Homo sapiens) (UniProt P10635); assay: qHTS Assay for Inhibitors and Substrates of Cytochrome P450 2D6 (AID 891); further: nearly all actives have a fitted effect of over 60% in size; further: potency means the concentration at half of the fitted maximal effect
# Chain of Cytochrome P450 2D6 (Homo sapiens) (P10635 whole entry, looked up): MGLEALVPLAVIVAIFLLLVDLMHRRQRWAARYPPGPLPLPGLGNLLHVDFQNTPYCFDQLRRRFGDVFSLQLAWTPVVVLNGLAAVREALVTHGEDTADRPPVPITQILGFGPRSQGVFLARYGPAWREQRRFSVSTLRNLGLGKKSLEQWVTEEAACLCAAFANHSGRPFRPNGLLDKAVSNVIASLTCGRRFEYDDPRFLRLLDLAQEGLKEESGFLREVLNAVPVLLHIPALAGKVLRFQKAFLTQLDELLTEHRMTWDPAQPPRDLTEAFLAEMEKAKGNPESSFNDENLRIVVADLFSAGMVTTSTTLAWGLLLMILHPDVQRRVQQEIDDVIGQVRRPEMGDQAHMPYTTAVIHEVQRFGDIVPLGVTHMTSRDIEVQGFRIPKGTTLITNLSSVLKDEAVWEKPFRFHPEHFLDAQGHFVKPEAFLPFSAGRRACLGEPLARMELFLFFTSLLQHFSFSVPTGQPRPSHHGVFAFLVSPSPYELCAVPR
# Summary of the method: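 Human CYP2D6 (5 nM) with 30 uM Luciferin-ME EGE (at Km) in 100 mM KPO4, compound preincubated 10 min, then NADPH regeneration system for 60 min at room temperature. Luciferin read by luminescence; normalized to 1.43 uM quinidine.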
# [9] = target: Cytochrome P450 3A4 (Homo sapiens) (UniProt P08684); assay: qHTS Assay for Activators of Cytochrome P450 3A4 (AID 885); further: nearly all actives have a fitted effect of over 65% in size
# Summary of the method: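 Quantitative HTS format: compounds preincubated with 20nM human CYP3A4 and Luciferin-PPXE substrate at KM, reaction started by NADPH regeneration, stopped after 60 min, luciferase luminescence read 20 min later.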
# [10] = target: Guanine nucleotide-binding protein G(i) subunit alpha-1 (Homo sapiens) (UniProt P63096); assay: qHTS Assay for Inhibitors of RGS12 GoLoco Motif Activity (Green Fluorophore) (AID 879); further: potency means the concentration at half of the fitted maximal effect
# Chain of Guanine nucleotide-binding protein G(i) subunit alpha-1 (Homo sapiens) (P63096 whole entry, looked up): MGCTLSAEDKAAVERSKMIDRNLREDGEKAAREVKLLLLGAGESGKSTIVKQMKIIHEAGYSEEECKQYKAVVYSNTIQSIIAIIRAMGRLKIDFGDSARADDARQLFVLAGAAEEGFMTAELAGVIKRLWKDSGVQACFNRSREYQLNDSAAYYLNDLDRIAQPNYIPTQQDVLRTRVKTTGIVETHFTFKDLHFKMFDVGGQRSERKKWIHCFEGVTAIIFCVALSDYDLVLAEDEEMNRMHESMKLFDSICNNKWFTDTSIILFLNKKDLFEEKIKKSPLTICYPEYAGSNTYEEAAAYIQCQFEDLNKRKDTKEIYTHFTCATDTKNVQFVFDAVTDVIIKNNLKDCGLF
# Summary of the method: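 Fluorescence polarization assay: 50 nM Gαi1 with 10 nM FITC-labeled RGS12 GoLoco peptide in 10 mM Tris pH 7.5, 150 mM NaCl, 0.1 mM GDP, 0.05% NP40, 10 min at room temperature with compound.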
structure (smiles),measurement,setting,value
CC(=O)C(C)=O,outcome,[1],inactive
same,outcome,[2],inactive
same,outcome,[3],inactive
same,outcome,[4],inactive
same,outcome,[5],inactive
same,Potency,[6],inactive
same,Potency,[7],inactive
same,Potency,[8],inactive
NC(=O)c1ccccc1,outcome,[1],inactive
same,outcome,[2],inactive
same,outcome,[3],inactive
same,outcome,[4],inactive
same,outcome,[5],inactive
same,Potency,[6],inactive
same,Potency,[9],inactive
same,Potency,[8],inactive
N[C@@H](CS(=O)O)C(=O)O,Potency,[10],inactive
Cn1c(=O)c2[nH]c(-c3ccc(S(=O)(=O)O)cc3)nc2n(C)c1=O,Potency,[10],inactive
Clc1nccc2c1ccc1ccccc12,Potency,[10],inactive
O=C(O)C1CCNCC1,Potency,[10],inactive
O=C1Nc2ccc(I)cc2/C1=C/c1cc(Br)c(O)c(Br)c1,Potency,[10],inactive
O=c1[nH]c(=O)c2nc3ccccc3nc2[nH]1,Potency,[10],inactive
Nc1nc2[nH]c(=O)cnc2c(=O)[nH]1,Potency,[10],inactive
NOCC(=O)O,Potency,[10],inactive
O=C(O)C1=CCCN(CCON=C(c2ccccc2)c2ccccc2)C1,Potency,[10],inactive
COc1ccccc1N1CCN(CCCNc2c(C)c(=O)n(C)c(=O)n2C)CC1,Potency,[10],inactive
NCCCCN=C(N)N,Potency,[10],inactive
CCCC(=O)NCCc1c2n(c3ccc(OC)cc13)CCCc1ccccc1-2,Potency,[10],inactive
Cc1nc(N=Nc2ccc(S(=O)(=O)O)cc2S(=O)(=O)O)c(COP(=O)(O)O)c(C=O)c1O,Potency,[10],inactive
O=c1[nH]c2ccccc2c2ccccc12,Potency,[10],inactive
CC[C@@H]1Cc2cc(O)ccc2C2=C1c1ccc(O)cc1C[C@H]2CC,Potency,[10],inactive
CCCCCCCCCCCCCCSCC(=O)O,Potency,[10],inactive
Cc1ccc2c(c1)C(N1CCN(C)CC1)=Nc1cccnc1N2,Potency,[10],inactive
CCCCCCCCCCCCCCC[C@H](O)[C@H](N)CO,Potency,[10],inactive
COc1ccc(-c2ccc(N)[n+](CCCC(=O)O)n2)cc1,Potency,[10],inactive
O=C(O)c1cc(=O)cc(C(=O)O)[nH]1,Potency,[10],inactive
CCN(c1nc(N)c(C(=O)N=C(N)N)nc1Cl)C(C)C,Potency,[10],inactive
CNCCNS(=O)(=O)c1cccc2cnccc12,Potency,[10],inactive
NCCNS(=O)(=O)c1cccc2c(Cl)cccc12,Potency,[10],inactive
O=C(O)/C(=C/c1c(C(=O)O)[nH]c2cc(Cl)cc(Cl)c12)c1ccccc1,Potency,[10],inactive
Cc1cc2c(cc1Cl)N(C(=O)Nc1ccnc3ccccc13)CC2,Potency,[10],inactive
CC(N)=O,Potency,[10],inactive
N=C(N)c1ccc(OCCCCCOc2ccc(C(=N)N)cc2)cc1 (tested in a mixture with another compound),Potency,[10],inactive
CC(=O)NCCc1c[nH]c2ccc(O)cc12,Potency,[10],inactive
CCCc1c(OCCCOc2ccc(OCC(=O)O)cc2)ccc(C(C)=O)c1O,Potency,[10],inactive
NC(=O)CNCCC(c1ccccc1)c1ccccc1,Potency,[10],inactive
CCC(=O)N1CCN(C(=O)c2ccccc2)CC1,Potency,[10],inactive
N#CC(C#N)=C(N)/C(C#N)=C/c1ccc(O)cc1,Potency,[10],inactive
CCN1C(=O)C=CC1=O,Potency,[10],inactive
N=C(N)c1ccccc1,Potency,[10],inactive
CCN(CC)CCOC(=O)c1cc(Cl)c(N)cc1OC,Potency,[10],inactive
same,Potency,[6],inactive
same,Potency,[7],inactive
CC(=O)NNC(=O)N1Cc2ccccc2Oc2ccc(Cl)cc21,Potency,[10],inactive
same,Potency,[6],inactive
same,Potency,[9],inactive
same,Potency,[8],6310 nM (active)
CCn1c(=O)[nH]c2cc(Cl)c(Cl)cc21,Potency,[10],inactive
same,Potency,[6],inactive
same,Potency,[8],inactive
NCCS(=O)O,Potency,[10],inactive
same,Potency,[6],inactive
same,Potency,[8],inactive
COc1cc(/C=C(\C#N)C(=O)c2ccc(O)c(O)c2)cc(I)c1O,Potency,[10],inactive
same,Potency,[6],501 nM (active)
O=[N+]([O-])c1cccc2c(Br)[nH]nc12,Potency,[10],inactive
same,Potency,[6],inactive
O=C(O)Cc1c[nH]c2ccc(O)cc12,Potency,[10],inactive
same,Potency,[6],inactive
Cc1nc(N=Nc2cc(S(=O)(=O)O)c3cc([N+](=O)[O-])cc(S(=O)(=O)O)c3c2)c(COP(=O)(O)O)c(C=O)c1O,Potency,[10],inactive
same,Potency,[6],inactive
same,Potency,[7],inactive
same,Potency,[9],inactive
same,Potency,[8],inactive
CC(=O)N[C@@H](Cc1c[nH]c2ccccc12)C(=O)OCc1cc(C(F)(F)F)cc(C(F)(F)F)c1,Potency,[10],inactive
same,Potency,[6],12600 nM (active)
NC(N)=NC(N)=Nc1ccccc1,Potency,[10],inactive
same,Potency,[6],inactive
same,Potency,[7],inactive
same,Potency,[8],inactive
CCCCCCCC/C=C\CCCCCCCC(=O)NCCc1ccc(O)c(O)c1,Potency,[10],inactive
same,Potency,[6],1580 nM (active)
same,Potency,[7],3160 nM (active)
Nc1ccc2c3c(cccc13)C(=O)NC2=O,Potency,[10],794 nM (active)
same,Potency,[6],inactive
same,Potency,[9],inactive
O=C(O)c1cc2cc(F)ccc2[nH]1,Potency,[10],inactive
same,Potency,[6],inactive
same,Potency,[7],inactive
same,Potency,[8],inactive
Oc1ccc(Cn2cc[nH]c2=S)cc1,Potency,[10],inactive
same,Potency,[6],inactive
same,Potency,[9],inactive
Cn1cc(C(=O)OCC2CCN(CCNS(C)(=O)=O)CC2)c2ccccc21,Potency,[10],inactive
same,Potency,[6],inactive
same,Potency,[8],inactive
